In PubChem BioAssay (NCI):
About 83,000 compounds went through this panel and 20% of them were active in at least one assay; those are over-represented in the sample as a whole.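 Percent growth is the endpoint: 0 to 100 indicates growth inhibition (40 means 60% inhibition), 0 means no net growth, and negative values indicate cell death.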 Unmarked numbers belong to inactive results. Calls of active or inactive are those of the source. Rule for the calls: active = growth percent below 10; inactive = the rest.

Tested on: HL-60(TB) leukemia
Assay: NCI-60 one-dose screen, 48 h (100 = growth as untreated, 0 = no growth, -100 = all killed)
Conditions: 10 µM unless noted

| SMILES | growth |
| --- | --- |
| Nc1cc(-c2c[nH]c3ccc(Br)cc23)nc2cc(-c3c[nH]c4ccc(Br)cc34)nn12 | 9.1% (active) |
| Cc1cc(C(=O)Nc2sc3c(c2C(N)=O)CCC(=O)C3)ccc1OCCN1CCCCC1 | 63.3% |
| CCNC(=O)N1CCc2cc(OC)c(OCCc3ccc(OC)nc3)cc2C1c1ccc(C)cc1C (stereo unspecified) | 8.48% (active) |
| Cc1[nH]c(C(=O)Nc2ccc(C(N)=O)cc2N2CCOC(C)C2)c(Cl)c1Cl (stereo unspecified) | 98.1% |
| COc1ccc(CCN2C(=O)CSC2=S)cc1 | 54.6% |
| CCCCCc1ccc(S(=O)(=O)Nc2cccc(-c3csc(NC(=O)CN4CCN(C)CC4)n3)c2)cc1 | 35.8% |
| O=C1Nc2ccccc2/C1=C/c1ccc(OCC(=O)c2ccccc2)cc1 | 105% |
| CCCC(=O)NC(c1cccnc1)c1ccc2c(C)ccnc2c1O (stereo unspecified) | 6.67% (active) |
| COc1cc(/C=C/C(=O)c2ccc(F)cc2)ccc1Oc1nc(NCCO)nc(N2CCOCC2)n1 | 39.8% |
| CC(C)(C)c1ccc(C(=O)Nc2sc3c(c2C(N)=O)CC/C(=N\O)C3)cc1 | 4.37% (active) |
| O=C(NNc1nc2cc(F)ccc2n2cccc12)c1ccncn1 | -4.33% (active) |
| N/C(=N\C(N)=N\c1nc2ccccc2s1)c1ccncc1Cl | 6.91% (active) |
| COc1cc(/C=C/C(=O)c2ccc(NC(=O)CSc3nnc(-c4ccc(-c5nc6ccc(Cl)cc6[nH]5)cc4)o3)cc2)cc(OC)c1OC | 73.6% |
| CCCCCc1ccc(S(=O)(=O)Nc2cc(-c3csc(NC(=O)CN4CCN(C)CC4)n3)ccc2OC)cc1 | -52.4% (active) |
| CCOC(=O)c1c(Nc2ccccc2)nn2c(-c3ccc(OC)c(OC)c3)ccnc12 | 43.3% |
| Clc1ccc2[nH]cc(-c3nn4cc(-c5cccnc5)nc4s3)c2c1 | 86.2% |
| CCc1cc(OC(=O)N2CCC(N3CCCCC3)CC2)ccc1Nc1cc(-c2ccc(-n3cccn3)cc2)[nH]n1 | 62.5% |
| Cn1ccnc1C(=O)/C=C/c1ccc(CNC(=O)c2ccc(F)cc2)cc1 | -4.42% (active) |

| SMILES | growth |
| --- | --- |
| O=S(=O)(NCCCNc1nccc(-c2[nH]c(-c3ccccc3)nc2-c2ccc(F)c(O)c2)n1)c1ccccc1 | 90.6% |
| C#CCOc1ccc(/C=N\Nc2nc(-c3ccc(C)cc3)cs2)cc1OC | 69.5% |
| CC1(C)CC[C@]2(C(=O)O)CC[C@]3(C)C(=CCC4[C@@]5(C)C[C@@H](O)[C@@H]6OC(c7ccccc7O)OC[C@@]6(C)C5CC[C@]43C)C2C1 (stereo partly specified) | 38% |
| CC(C)=CCc1c2c(c(O)c3c1O[C@]14C(=C[C@@H]5C[C@H]1C(C)(C)O[C@@]4(C/C=C(/C)C(=O)O)C5=O)C3=O)CC(O)C(C)(C)O2 (stereo partly specified) | -17.2% (active) |
| C=C1CCc2nc(SCC(=O)O)ccc2N1 | 96% |
| N#Cc1nc(-c2ccccc2)oc1S(N)(=O)=O | 27.1% |
| CCOC(=O)c1c(NC(=O)c2cccc(C(F)(F)F)c2)sc2cc(O)ccc12 | 46.9% |
| Cc1ccc(S(=O)(=O)NCCCNc2nccc(-c3[nH]c(-c4ccccc4)nc3-c3ccc(F)c(O)c3)n2)cc1 | 82.4% |
| CC(C)=CCc1c(O)c(CC=C(C)C)c2c(c1O)C(=O)C1=C[C@@H]3C[C@H]4C(C)(C)O[C@@](C/C=C(\C)C(=O)O)(C3=O)[C@@]14O2 | -14.1% (active) |
| COc1cc(/C=C/C(=O)c2ccc(N3CCN(C)CC3)cc2)ccc1F | 50% |
| Nc1nc(N)c2c(n1)NC(c1ccc(C(F)(F)F)cc1)CC(c1ccc(Nc3nc(NCCO)nc(N4CCOCC4)n3)cc1)=N2 (stereo unspecified) | 21.4% |
| Cc1cc2nc3c4cc(C#N)ccc4n(CCN(C)C)c3nc2cc1C | -35.7% (active) |
| COc1ccccc1-n1cc(C#N)c(N)c1C(=O)c1ccc(Cl)cc1 | 36.5% |
| COC(=O)c1ccc(NC2=C/C(=N/S(=O)(=O)c3ccc(C(=O)O)cc3)c3ccccc3C2=O)cc1 | -15.9% (active) |
| CC(O)c1cc2ccccc2c(=O)o1 (stereo unspecified) | 102% |
| C#CCOc1ccc(/C=N/Nc2nc(-c3cc4cc(Br)cc(Br)c4oc3=O)cs2)cc1 | 85.9% |
| Cc1ccc(Nc2nc(SC(C)C)nc(-c3ccccc3)c2C#N)cc1 | 118% |
| Cc1ccc(C(=O)CSc2nnc(-c3ccc(-c4ccc(Cl)cc4)nc3C)o2)cc1 | 103% |
